# Reference: the supplement of paper PMC13380429
# Legend:
# [1] = tested on: Vero E6 infected with SARS-CoV-2; experiment: morphology score (similarity to uninfected cells); higher = more like uninfected cells; conditions: 24 h
# [2] = tested on: Vero E6 infected with SARS-CoV-2; experiment: SARS-CoV-2 infection rate relative to infected DMSO; higher = more infection, active = 60 or less; conditions: 24 h
SMILES,morphology score [1],SARS-CoV-2 infection rate [2]
O=c1[nH]ccc2cc(OC3CCNCC3)ccc12 (10 µM),0.27,110% (inactive)
Cc1ccc(S(=O)(=O)/C=C/C#N)cc1 (0.833333 µM),0.173,112% (inactive)
N=C(N)N [guanidine] (0.833333 µM),-0.293,118% (inactive)
Cc1c(-c2ccccc2)oc2c(C(=O)OCCN3CCCCC3)cccc2c1=O [flavoxate] (10 µM),0.4,88% (inactive)
CCCC(C(=O)OCCN(CC)CC)(c1ccccc1)c1ccccc1 [proadifen] (10 µM),0.323,89.5% (inactive)
COC1CCN(c2cccc(-c3cc(NC(C)=O)nc(-n4nc(C)cc4C)n3)n2)CC1 (10 µM),-0.0121,104% (inactive)
COc1cc(N2CCC(O)CC2)ccc1Nc1cc(Nc2ccccc2S(=O)(=O)C(C)C)c2cc[nH]c2n1 (0.833333 µM),-0.0202,106% (inactive)
CC(C)N(CCCCOCC(=O)NS(C)(=O)=O)c1cnc(-c2ccccc2)c(-c2ccccc2)n1 [selexipag] (10 µM),-0.0772,116% (inactive)
COc1ccccc1OC(=O)C(C)c1ccc(CC(C)C)cc1 (stereo not given) [metoxibutropate] (10 µM),0.217,101% (inactive)
Nc1c(CC(=O)O)cccc1C(=O)c1ccccc1 [amfenac] (10 µM),0.0516,104% (inactive)
C[C@H](NC[C@H](O)CP(=O)(O)CC1CCCCC1)c1ccc(Cl)c(Cl)c1 (10 µM),-0.206,114% (inactive)
CC(C)(N)c1cc(C(=O)N[C@@H]2CCc3ccc(Oc4ccnc5c4CCC(=O)N5)cc3C2)cc(C(F)(F)F)c1 (0.833333 µM),0.227,99% (inactive)
CN1CCN(CCc2ccc(Cl)c(Cl)c2)CC1 (10 µM),0.156,94% (inactive)
COc1ccc(-c2csc(NC(=O)[C@H]3CCCCN3S(=O)(=O)c3ccc(C)cc3)n2)cc1 (10 µM),0.424,61.5% (inactive)
Cc1ccc(C23CNCC2C3)cc1 (stereo not given) [bicifadine] (10 µM),0.0287,107% (inactive)
N#CC[C@@H](C1CCCC1)n1cc(-c2ncnc3[nH]ccc23)cn1 [ruxolitinib-(S)] (10 µM),0.62,105% (inactive)
O=c1[nH]c2ccc(Cl)cc2c(N[C@@H]2CN3CCC2CC3)c1-c1nc2ccccc2[nH]1 (10 µM),-0.162,110% (inactive)
CCCCCCCCCCC(C)(C)C(=O)Nc1c(OC)cc(OC)cc1OC (10 µM),-0.024,111% (inactive)
Oc1cc(O)c2c(c1)O[C@H](c1ccc(O)c(O)c1)[C@@H](O)C2 [cianidanol] (10 µM),-0.0417,110% (inactive)
CCC(=O)O[C@H]1CC[C@H]2[C@@H]3CCC4=CC(=O)CC[C@]4(C)[C@H]3CC[C@]12C (10 µM),-0.129,110% (inactive)
COc1cc(C[C@@H](CO)[C@H](CO)Cc2ccc(O)c(OC)c2)ccc1O [secoisolariciresinol-(-)] (10 µM),-0.0638,109% (inactive)
C=C1/C(=C\C=C2/CCC[C@]3(C)[C@@H]([C@H](C)/C=C/[C@H](C)C(C)(C)O)CC[C@@H]23)C[C@@H](O)C[C@@H]1O [ercalcitriol] (10 µM),0.0324,97.5% (inactive)
CCC[C@@H]1CC(=O)N([C@@H](CC)C(N)=O)C1 [Brivaracetam] (10 µM),0.0266,111% (inactive)
C#C[C@]1(OC(C)=O)CC[C@H]2[C@@H]3CCC4=CC(=NO)CC[C@@H]4[C@H]3CC[C@@]21CC (mixture of isomers) [norgestimate] (10 µM),0.111,108% (inactive)
CCN(CC)S(=O)(=O)c1ccc(C(=O)O)cc1 [etebenecid] (10 µM),0.125,105% (inactive)
Nc1nc(OCc2ccccc2)c2nc[nH]c2n1 [O6-benzylguanine] (10 µM),0.112,108% (inactive)
COC(F)(F)C(Cl)Cl [methoxyflurane] (10 µM),0.106,100% (inactive)
O=C(Nc1ccc(S(=O)(=O)C(F)(F)F)cc1)C1=CCN(c2ncccc2C(F)(F)F)CC1 (10 µM),0.135,108% (inactive)
Cc1cc(O)c(C(C)C)cc1Cl [chlorothymol] (10 µM),-0.0977,104% (inactive)
Cc1ccc2c(N3CCN(CCc4cccc(N5CCNC5=O)c4)CC3)cccc2n1 (10 µM),0.325,84% (inactive)
